Among all 5,500 compounds or so, about 2,000 (36%) were called active. Another 18% or so got no clear call; they are omitted. Rule as the data show it: active = normalized growth mostly below about 0.91 (no sharp cut-off); inconclusive = no clear call, values can overlap the other calls; inactive = mostly above about 0.92. The list shows a part of the results.
Test: chemical genetic growth profiling, strain panel (AID 1159580);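 also: tested at 20 µM; growth read once vehicle control cultures reached saturation at 30 °C; 1 = growth at the plate median or of vehicle wells; lower values mean less growth of the strain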
Details: growth OD
[1] = S. cerevisiae deletion strains, locus YBR229C, strain ROT2, stronger effect = lower value
[2] = S. cerevisiae deletion strains, locus YCL061C, strain MRC1, stronger effect = lower value
[3] = S. cerevisiae deletion strains, locus YDL101C, strain DUN1, stronger effect = lower value
[4] = S. cerevisiae deletion strains, locus YDL134C, strain PPH21, stronger effect = lower value
[5] = S. cerevisiae deletion strains, locus YDR150W, strain NUM1, stronger effect = lower value
[6] = S. cerevisiae deletion strains, locus YEL061C, strain CIN8, stronger effect = lower value
[7] = S. cerevisiae deletion strains, locus YGR078C, strain PAC10, stronger effect = lower value
[8] = S. cerevisiae deletion strains, locus YHR030C, strain SLT2, stronger effect = lower value
[9] = S. cerevisiae deletion strains, locus YHR087W, strain rtc3, stronger effect = lower value
[10] = S. cerevisiae deletion strains, locus YJR043C, strain POL32, stronger effect = lower value
[11] = S. cerevisiae deletion strains, locus YJR075W, strain HOC1, stronger effect = lower value
[12] = S. cerevisiae deletion strains, locus YLR039C, strain RIC1, stronger effect = lower value
[13] = S. cerevisiae deletion strains, locus YLR058C, strain SHM2 (second series), stronger effect = lower value
[14] = S. cerevisiae deletion strains, locus YLR085C, strain ARP6, stronger effect = lower value
[15] = S. cerevisiae deletion strains, locus YLR262C, strain YPT6, stronger effect = lower value
[16] = S. cerevisiae deletion strains, locus YML094W, strain GIM5, stronger effect = lower value
[17] = S. cerevisiae deletion strains, locus YMR219W, strain ESC1, stronger effect = lower value
[18] = S. cerevisiae deletion strains, locus YMR263W, strain SAP30, stronger effect = lower value
[19] = S. cerevisiae deletion strains, locus YNL153C, strain GIM3, stronger effect = lower value
[20] = S. cerevisiae deletion strains, locus YNL298W, strain CLA4 (second series), stronger effect = lower value
[21] = S. cerevisiae deletion strains, locus YNL322C, strain KRE1, stronger effect = lower value
[22] = S. cerevisiae deletion strains, locus YNR030W, strain Alg12, stronger effect = lower value
[23] = S. cerevisiae deletion strains, locus YPL055C, strain LGE1, stronger effect = lower value
[24] = S. cerevisiae deletion strains, locus YPL241C, strain CIN2, stronger effect = lower value
[25] = S. cerevisiae deletion strains, locus YPR135W, strain CTF4, stronger effect = lower value

Measured: normalized growth

Cc1ccc(OCC(=O)NN)c2c1CCC2
inactive: [1] 1 | [2] 0.994 | [3] 1.03 | [4] 1.01 | [5] 1.01 | [6] 1.01 | [7] 0.989 | [8] 0.985 | [9] 1.04 | [10] 0.99 | [11] 0.989 | [12] 0.867 | [13] 1.01 | [14] 1.01 | [15] 0.913 | [16] 1.01 | [17] 0.991 | [18] 1.01 | S. cerevisiae deletion strains, locus YMR307W, strain GAS1, stronger effect = lower value 0.963 | [19] 1 | [20] 0.989 | [21] 0.997 | [22] 1.01 | S. cerevisiae deletion strains, locus YOL006C, strain TOP1, stronger effect = lower value 1.01 | [23] 1.01 | [24] 1.01 | [25] 0.982 | S. cerevisiae strains, strain wild type, stronger effect = lower value 1.01

Cc1cc(Br)c(OCC(=O)NN)c2c1CCC2
inactive: S. cerevisiae deletion strains, locus YAL013W, strain DEP1, stronger effect = lower value 1 | [1] 1 | [2] 1.01 | [3] 0.995 | [4] 1 | [5] 1.05 | [6] 0.985 | [7] 0.999 | [8] 0.856 | [9] 0.993 | [10] 0.998 | [11] 0.989 | S. cerevisiae deletion strains, locus YKL190W, strain CNB1, stronger effect = lower value 0.989 | [13] 0.999 | [14] 0.947 | [16] 0.975 | [17] 1 | [18] 0.961 | [19] 1.02 | [20] 0.979 | [21] 0.994 | [22] 0.997 | [23] 0.915 | [24] 1.02 | [25] 0.906
active: [12] 0.608 | [15] 0.584

Reference: PubChem BioAssay AID1159580 (chemical genetic matrix, 2015)
